Like-named read-outs stand apart in the source and are kept apart here.
Columns and labels:
Design in all cases: species or system human, MV4-11 + K-562 + COLO205 + SK-N-BE2 + OVCAR-8
CDK4 = settings: read-out: apparent Kd, n = 1
CDK7 = settings: read-out: apparent Kd, n = 1
NUAK1 = settings: read-out: apparent Kd, n = 1
TGFBR2 = settings: read-out: apparent Kd; compound concentrations:100 nM and 1000 nM (sheet 'Samples'); n = 1
ACVR2B = settings: read-out: apparent Kd, compound concentrations: 100 nM and 1000 nM (sheet 'Samples'), n = 1
MAPK10 = settings: read-out: apparent Kd, n = 1
MAPK11 = settings: read-out: apparent Kd, n = 1
AURKA = settings: read-out: apparent Kd, compound concentrations: 100 nM and 1000 nM (sheet 'Samples'), n = 1
STK10 = settings: read-out: apparent Kd, n = 1
PKN3 = settings: read-out: apparent Kd; compound concentrations:100 nM and 1000 nM (sheet 'Samples'); n = 1
PIM2 = settings: read-out: apparent Kd, compound concentrations: 100 nM and 1000 nM (sheet 'Samples'), n = 1
PRKAG1 = settings: read-out: apparent Kd, n = 1
SYK = settings: read-out: apparent Kd; compound concentrations: 100 nM and 1000 nM (sheet 'Samples'), CATDS: 3.0941649644307598E-2; n = 1
BMPR1A = settings: read-out: apparent Kd; compound concentrations:100 nM and 1000 nM (sheet 'Samples'); n = 1
EPHB3 = settings: read-out: apparent Kd; compound concentrations: 100 nM and 1000 nM (sheet 'Samples'), CATDS: 4.67907505867102E-2; n = 1
PIK3CG = settings: read-out: apparent Kd, compound concentrations: 100 nM and 1000 nM (sheet 'Samples'), n = 1
[1] = compound concentrations:100 nM and 1000 nM (sheet 'Samples')

N#Cc1cccc(Nc2nccc(-c3cnn4ncccc34)n2)c1 [GW778894X] was tested. Which potency estimated from few doses (CDK4; [1]) did it give?
Its potency estimated from few doses is 1.83 µM.

What about the potency estimated from few doses (CDK7; [1]) of the same molecule?
Its potency estimated from few doses is 0.373 µM.

And the potency estimated from few doses (NUAK1; [1])?
The potency estimated from few doses was 0.792 µM.

And the potency estimated from few doses (TGFBR2)?
The potency estimated from few doses was 0.0357 µM.

How did the potency estimated from few doses (ACVR2B; CATDS: 7.2197051902398501E-2) turn out when Fc1cc(Cl)ccc1Nc1ccnc2cc(-c3ccc(CN4CCOCC4)o3)ccc12 [GW560109X] was run?
The potency estimated from few doses was 0.673 µM.

For CNc1nccc(-c2c(-c3ccc(F)cc3)ncn2C2CCN(C)CC2)n1 [SB-222903], which potency estimated from few doses (MAPK10; [1]) is on record?
The potency estimated from few doses was 0.976 µM.

What about the potency estimated from few doses (MAPK11; [1]) of the same molecule?
Its potency estimated from few doses is 1.08 µM.

Which potency estimated from few doses (AURKA; CATDS: 6.1882254370992797E-2) does the source give for CNC(=O)c1ccccc1Nc1nc(Nc2cccc(CS(C)(=O)=O)c2)ncc1C.O=CO [GSK1520489A] here?
Its potency estimated from few doses is 0.0169 µM.

What about the potency estimated from few doses (MAPK10; compound concentrations: 100 nM and 1000 nM (sheet 'Samples'), CATDS: 1.2611209241053301E-2) of the same molecule?
The potency estimated from few doses was 0.502 µM.

What about the potency estimated from few doses (NUAK1; compound concentrations: 100 nM and 1000 nM (sheet 'Samples'), CATDS: 1.6678428283329098E-2) of the same molecule?
Its potency estimated from few doses is 0.217 µM.

What about the potency estimated from few doses (STK10; compound concentrations: 100 nM and 1000 nM (sheet 'Samples'), CATDS: 2.4296695352096099E-2) of the same molecule?
The potency estimated from few doses was 0.0885 µM.

How did the potency estimated from few doses (PKN3) turn out when CC(=O)c1c(-c2ccncc2)[nH]c(-c2ccncc2)c1C [GW493036X] was run?
The potency estimated from few doses was 1.07 µM.

With CN1CCN(Cc2ccc(NC(=O)Nc3ccc(N(C)c4ccnc(Nc5ccc(CS(C)(=O)=O)cc5)n4)cc3)cc2)CC1.Cl [GW827654A] as the molecule, how does the potency estimated from few doses (AURKA; CATDS: 6.4898936627914502E-2) read?
The potency estimated from few doses was 0.288 µM.

For Clc1ccc(-c2nn3ncccc3c2-c2ccnc(Nc3ccccc3)n2)cc1 [GW829055X], which potency estimated from few doses (CDK4; compound concentrations: 100 nM and 1000 nM (sheet 'Samples'), CATDS: 3.2528026841687298E-2) is on record?
Its potency estimated from few doses is 1.96 µM.

And the potency estimated from few doses (PIM2; CATDS: 3.1911296970739501E-2)?
Its potency estimated from few doses is 2.07 µM.

And the potency estimated from few doses (PRKAG1; compound concentrations: 100 nM and 1000 nM (sheet 'Samples'), CATDS: 3.7997381036159197E-2)?
Its potency estimated from few doses is 1.32 µM.

And the potency estimated from few doses (SYK)?
The potency estimated from few doses was 2.27 µM.

For COc1cc2ncn(-c3cc(OCc4sccc4Cl)c(C(N)=O)s3)c2cc1OC [GSK448459A], which potency estimated from few doses (STK10; [1]) is on record?
Its potency estimated from few doses is 0.333 µM.

Which potency estimated from few doses (CDK7; compound concentrations: 100 nM and 1000 nM (sheet 'Samples'), CATDS: 0.191679480220071) does the source give for CCCN1CCC(Oc2cc(Nc3nc(Nc4cccc(F)c4C(N)=O)c4cc[nH]c4n3)c(OC)cc2Cl)CC1 [GSK1713088A] here?
The potency estimated from few doses was 1.74 µM.

How did the potency estimated from few doses (CDK4; compound concentrations: 100 nM and 1000 nM (sheet 'Samples'), CATDS: 0.17554209006480601) turn out when Cc1ccc(NC(=O)c2ccc(Cl)cc2)cc1-c1ccc(C(=O)Nc2ccncc2)cc1 [GSK1398467A] was run?
The potency estimated from few doses was 1.65 µM.

With COc1cc(N2CCN(C(C)C)CC2)ccc1Nc1nc(Nc2cccc(F)c2C(=O)O)c2cc[nH]c2n1 [GSK1819799A] as the molecule, how does the potency estimated from few doses (PIM2; CATDS: 4.4865682499900299E-2) read?
Its potency estimated from few doses is 1.71 µM.

NC(=O)c1cccnc1COc1cc(-c2ccc(N3CCOCC3)nc2)cc2ncccc12 [BI01125081] was tested. Which potency estimated from few doses (BMPR1A) did it give?
The potency estimated from few doses was 1.37 µM.

And the potency estimated from few doses (NUAK1; [1])?
The potency estimated from few doses was 1.08 µM.

What about the potency estimated from few doses (TGFBR2) of the same molecule?
The potency estimated from few doses was 1.31 µM.

For Fc1cccc(COc2ccc(Nc3ncncc3C#Cc3ccccc3)cc2Cl)c1 [GW651576X], which potency estimated from few doses (EPHB3) is on record?
Its potency estimated from few doses is 2.08 µM.

COc1cc(F)c(F)c(F)c1C(=O)c1cnc(NC2CCN(S(C)(=O)=O)CC2)nc1N [RO4600703-000] was tested. Which potency estimated from few doses (CDK4; [1]) did it give?
The potency estimated from few doses was 1.31 µM.

And the potency estimated from few doses (CDK7; [1])?
The potency estimated from few doses was 0.821 µM.

COc1ccc(C2=C(Nc3cccc(O)c3)C(=O)NC2=O)cc1 [SB-390766] was tested. Which potency estimated from few doses (TGFBR2) did it give?
The potency estimated from few doses was 2.03 µM.

With Nc1c(C(=O)c2ccccc2)cnn1-c1ccc(F)cc1 [RO1151246-000] as the molecule, how does the potency estimated from few doses (MAPK11; [1]) read?
Its potency estimated from few doses is 1.42 µM.

And the potency estimated from few doses (PKN3)?
The potency estimated from few doses was 2.07 µM.

How did the potency estimated from few doses (STK10; [1]) turn out when COc1cc2ncn(-c3cc(O[C@H](C)c4ccccc4Cl)c(C(N)=O)s3)c2cc1OC [GSK237701A] was run?
The potency estimated from few doses was 0.574 µM.

For COc1ccc(C2=C(c3cn(C)c4ccccc34)C(=O)NC2=O)cc1OC [RO3206363-000], which potency estimated from few doses (PRKAG1; compound concentrations: 100 nM and 1000 nM (sheet 'Samples'), CATDS: 0.103334601265543) is on record?
Its potency estimated from few doses is 0.0995 µM.

With COc1ccc(S(=O)(=O)NC2CCN(c3cc(C)nc(Nc4cccc(C#N)c4)n3)CC2)cc1.O=C(O)C(F)(F)F [GSK1653539A] as the molecule, how does the potency estimated from few doses (PIK3CG; CATDS: 0.32479738642046602) read?
Its potency estimated from few doses is 1.38 µM.

Fc1ccc(-c2ncn(C3CCNCC3)c2-c2ccnc(Oc3ccc4c(c3)OCO4)n2)cc1 [SB-250715] was tested. Which potency estimated from few doses (MAPK11; [1]) did it give?
The potency estimated from few doses was 0.0404 µM.

And the potency estimated from few doses (PRKAG1; [1])?
The potency estimated from few doses was 1.75 µM.

How did the potency estimated from few doses (MAPK11; compound concentrations: 100 nM and 1000 nM (sheet 'Samples'), CATDS: 6.1190831662216998E-2) turn out when COc1ccc(-c2nn3ncccc3c2-c2ccnc(Nc3ccc4c(c3)OCCO4)n2)cc1 [GW827106X] was run?
Its potency estimated from few doses is 0.956 µM.

What about the potency estimated from few doses (PIK3CG; CATDS: 5.53437190113686E-2) of the same molecule?
The potency estimated from few doses was 1.18 µM.

Cc1ccc(CC(=O)N2CCc3cc(-c4cn(C)c5ncnc(N)c45)ccc32)cc1 [GSK2634758A] was tested. Which potency estimated from few doses (CDK4; compound concentrations: 100 nM and 1000 nM (sheet 'Samples'), CATDS: 0.135917779714779) did it give?
The potency estimated from few doses was 2.25 µM.

Which potency estimated from few doses (ACVR2B; CATDS: 0.67382048852526699) does the source give for Cl.c1ccc(-c2ccc3c(Nc4ccc5[nH]ncc5c4)ccnc3c2)nc1 [GW440137A] here?
The potency estimated from few doses was 0.0119 µM.

From article PMC11062922 (Nature Chemical Biology, 2023)
